The panel holds about 83,000 compounds, 20% with a hit somewhere; the sample as a whole holds those more often.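 Single-dose data. Exposure time 48 hours. Values below 10 considered active.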 Values without a mark were called inactive. Activity calls are given as the source filed them.
test system: COLO 205 colon; assay: NCI-60 one-dose screen, 48 h (100 = growth as untreated, 0 = no growth, -100 = all killed); conditions: 10 µM unless noted

Q: Which growth does the source give for `COc1ccc(N=C2CSc3nnc(-c4cc(F)c(Cl)cc4Cl)n3N2)cc1` here?
A: -21.1% (active)

Q: `Nc1c(C(=O)Nc2cccc(Cl)c2)sc2nc3c(cc12)C(=O)CCC3` was tested. Which growth did it give?
A: 10.2%

Q: `COc1ccc(CNc2c3ccccc3nc3ccc(OC)cc23)cc1` was tested. Which growth did it give?
A: -51.4% (active)

Q: With `CCOC(=O)c1cc(C(=O)OCC)c(C)nc1C` as the compound, how does the growth read?
A: 109%

Q: `NC(=O)N/N=C\c1ccc([N+](=O)[O-])o1` was tested. Which growth did it give?
A: 117%

Q: `Cc1ccc(NC(=O)c2sc3nc4c(cc3c2N)C(=O)CCC4)cc1Cl` was tested. Which growth did it give?
A: 128%

Q: Which growth does the source give for `COc1ccc(-n2c(COc3ccc(F)cc3)n[nH]c2=S)cc1` here?
A: 116%

Q: How did the growth turn out when `COc1ccccc1-[n+]1cc(-c2ccc(-c3ccccc3)cc2)n2c1CCCCC2` was run?
A: -7.92% (active)

Q: For `Nc1cc(C(=O)O)cc(C(=O)O)c1`, which growth is on record?
A: 99%

Q: How did the growth turn out when `CN(C)c1nc(-c2cccs2)n2nc(-c3ccco3)cc2n1` was run?
A: 126%

Q: For `O=C(Nc1cccc(-n2ccc3c(NC(=O)c4ccccc4)nccc32)c1)c1ccc(N2CCOCC2)c(C(F)(F)F)c1`, which growth is on record?
A: -23.4% (active)

Q: How did the growth turn out when `CNC(=O)c1c(NC(=O)c2ccc(C(C)C)cc2)sc2c1CCC(=O)C2` was run?
A: -70.3% (active)

Q: With `CC(CN1CCN(CC(C)Nc2ccnc3cc(Cl)ccc23)CC1)Nc1ccnc2cc(Cl)ccc12` (centres undefined) as the compound, how does the growth read?
A: -85% (active)

Q: `Cc1c2c(cc3c1[nH]c1ccccc13)C=NCC2` was tested. Which growth did it give?
A: 78.2%

Q: With `CC(C)c1ccc2c(c1)CCC1C2CCCC1(C)NCc1ccccc1` (centres undefined) as the compound, how does the growth read?
A: -35.8% (active)

Q: For `CC1(C)OC2OC3C(CN)OC(c4ccccc4)OC3C2O1` (centres undefined), which growth is on record?
A: 103%

Q: How did the growth turn out when `O=C1Nc2ccc(Br)cc2/C1=N/c1nc(-c2ccccc2)cs1` was run?
A: 94.7%

Q: With `CS(=O)(=O)c1ccc(C(=O)N/N=C/c2ccccc2Cl)cc1` as the compound, how does the growth read?
A: 90.9%

Q: How did the growth turn out when `Cc1ccc(Nc2cccc3ccccc23)cc1` was run?
A: 101%

Q: `CCCCc1nc(Cl)c(C2CC(c3ccc(S(N)(=O)=O)cc3)=NN2c2ccc(C#N)cc2)[nH]1` (centres undefined) was tested. Which growth did it give?
A: 87.8%

Q: For `O/N=C1\c2ccccc2-c2ccc(Br)cc21`, which growth is on record?
A: 136%

Q: For `CCN(CC)CCCC(C)Nc1c(-c2ccccc2)cnc2cc(Cl)ccc12` (centres undefined), which growth is on record?
A: 85.3%

Q: Which growth does the source give for `OC(COCc1ccccc1)COCc1ccccc1` here?
A: 110%

Q: How did the growth turn out when `O=C(CC(=O)c1cccc(Cl)c1)c1cccc(Cl)c1` was run?
A: 46.9%

Q: How did the growth turn out when `O=C1CCCN1C1CCN2CCCc3cccc1c32` (centres undefined) was run?
A: 110%

Q: Which growth does the source give for `CC(C)(C)[Si](C)(C)OC1[C@@H](CNC(N)=O)O[C@@H](n2cnc3c(NC(=O)Nc4ccccc4)ncnc32)[C@H]1O[Si](C)(C)C(C)(C)C` (some centres undefined) here?
A: 9.85% (active)

Q: With `NC(CCC(=O)NC(CS)C(=O)NCC(=O)O)C(=O)O` (centres undefined) as the compound, how does the growth read?
A: 104%

Q: How did the growth turn out when `C/C(=N\NC(=O)CSc1nc2ccccc2c(=O)n1CCc1ccc(S(N)(=O)=O)cc1)c1ccc(Br)cc1` was run?
A: 93.6%

Q: With `CC(C)CCSc1nc(Nc2ccccc2)c(C#N)c(-c2ccc(F)cc2)n1` as the compound, how does the growth read?
A: 18.6%

Q: For `CCOC(=O)C1OC2(CCCC2)OC1C(=O)OCC` (centres undefined), which growth is on record?
A: 111%

Q: How did the growth turn out when `CS(=O)(=O)c1ccc(C(=O)N/N=C/c2ccccc2O)cc1` was run?
A: 31.2%

Q: Which growth does the source give for `O=C(NCCN1CCCC1)n1cc(-c2ccncc2)c(-c2cc(O)cc(Cl)c2)n1` here?
A: 76.4%

Q: With `C[C@@H]1N=C(c2ccc3ccccc3c2)Nc2nc3ccccn3c2C1=O` as the compound, how does the growth read?
A: 22.8%

Q: With `CNCCCn1c2c(c3ccc(Cl)cc3c1=O)C(=O)c1cc(OC)cnc1-2` as the compound, how does the growth read?
A: 51.9%

Q: Which growth does the source give for `CC(=O)Oc1ccccc1C(=O)Nc1ncc([N+](=O)[O-])s1` here?
A: 93.2%

Q: With `O=C1/C(=C/c2ccccc2)SC(=Nc2ccccc2)N1Nc1ccccc1` as the compound, how does the growth read?
A: 0.201% (active)

Q: For `Oc1c(C(Nc2cccc3ccccc23)c2ccccc2)ccc2cccnc12` (centres undefined), which growth is on record?
A: 38%

Q: How did the growth turn out when `COc1ccc(CC2c3cc(OC)c(OC)cc3CC[N+]2(C)CCC(=O)OCCCCCOC(=O)CC[N+]2(C)CCc3cc(OC)c(OC)cc3C2Cc2ccc(OC)c(OC)c2)cc1OC` (centres undefined) was run?
A: 112%

Q: Which growth does the source give for `CCn1c(Cc2ccccc2Nc2c(Cl)cccc2Cl)nnc1SCC(=O)Nc1ccccc1C(F)(F)F` here?
A: 99.1%
